Sm TGR inh – inhibitors of Schistosoma mansoni thioredoxin glutathione reductase | 3% of 360,000 active | Potency, µM (titrated, usually from 114 µM), for inactives: at the highest dose activity change, negative = inhibition, usual class: inhibitors | Q962Y6 | purified TGR, DTNB reduction, TNB absorbance 405 nm; also: potency is read from the fitted curve at half-maximal effect; % is scaled to controls: 0 for no effect and ±100 for the full control effect; nearly all actives have a fitted effect of over 60% in size
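TGR 20 nM + NADPH 100 uM (dispensed conc.), cpd preinc 15 min RT; start with NADPH (500 uM addition) then DTNB (15 mM addition). Kinetic TNB absorbance, 405 nm filter. Four-parameter Hill fit across titration.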
Pf growth 96h – P. falciparum growth inhibition at 96 hours | P. falciparum luciferase reporter growth, 96 h | Potency, µM (highest dose often 28.7 µM), for inactives: at the top dose activity change, negative = inhibition, hits mostly inhibitors | 6.9% of 320,000 active | AID 504834; also: potency is read from the fitted curve at half-maximal effect; % is scaled to controls: 0 for no effect and ±100 for the full control effect
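Readout is luminescence from an integrated firefly luciferase in P. falciparum. Red cells, 2% hematocrit and 0.05% parasitemia final, were cultured with compound through two parasite generations (96 hours) at 37 C, 5% CO2.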
CHX counter – counter-screen for Shiga toxin inhibitors: cycloheximide protein synthesis inhibition. cell reporter, cycloheximide protein synthesis inhibition counterscreen. max response, %. 12% of 300,000 active; in the data active = max response mostly above about 13%, no sharp cut-off; inactive = mostly below about 14%; also: read at 38.3 µM for the half of the compounds with a filed dose; 0% is about no effect
Shiga toxin inh – blocks Shiga toxin action in Vero cells. AID 2315. 9.2% of 290,000 active. Vero cells, Shiga toxin protein synthesis inhibition reporter. inhibition, % at 38.7 µM; in the data active = inhibition mostly above about 28%, no sharp cut-off; inactive = mostly below about 43%; also: 0% is about no effect
NS1 function inh – blocks influenza NS1 protein function | 0.4% of 270,000 active | Potency, µM (series often up to 46.1 µM), without a hit: at the highest dose activity, positive = more growth | AID 2326; calls by dose curve; also: potency is read from the fitted curve at half-maximal effect; actives are rising curves; nearly all actives have a fitted effect of over 50% in size
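Read-out: OD600 growth recovery of NS1-expressing budding yeast. Cells grown overnight at 30C in -URA glucose medium, washed, resuspended and diluted 1:100 in 2% galactose assay medium, pH 6.0. Same strain lacking NS1 served as positive control.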
Pf growth 48h – inhibits P. falciparum growth in the first generation, 48 h; P. falciparum luciferase growth in erythrocytes, 48 h; 5.9% of 310,000 active; Potency, µM (doses to about 28.7 µM), for inactives: at the top dose activity change, negative = inhibition, hits mostly inhibitors; also: potency is read from the fitted curve at half-maximal effect; % is scaled to controls: 0 for no effect and ±100 for the full control effect
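Erythrocytes infected with P. falciparum carrying an integrated firefly luciferase reporter (2% hematocrit, 0.1% parasitemia final) were exposed to compounds in RPMI 1640 with 0.5% Albumax at 37 C, 5% CO2. Growth inhibition was scored as reduced luminescence.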
An asterisk follows results filed as active; ? = inconclusive; . = not tested or not shown; [ ] = another dose, or the depositor's remark. Most compounds without a hit are left out; they make up all but 21% or so of the library. Unless noted, calls follow the shape of the dose curve; as a rule, active = well fitted curve in the direction sought with a large enough effect; inconclusive = small, poorly fitted or top-dose-only effect, or another doubt; inactive = no such curve, though single readings can be large; an effect the other way counts as inactive or inconclusive.

SMILES | Sm TGR inh | Pf growth 96h | CHX counter | Shiga toxin inh | NS1 function inh | Pf growth 48h
CCN(CC)P(=O)(Nc1cccc(C(F)(F)F)c1)c1ccc(N(C)C)cc1NC(=O)c1ccco1 (stereo unspecified) | -12.7% | 1.85µM* | 4.4 | 11.9 | 24.1% | 2.08µM*
CCn1c(CSc2nnc(-c3ccncc3)n2CCOC)nc2cc(C(=O)O)ccc21 | 1.4% | -2.5% | -1.4 | -11.6 | . | 8.8%
C/C(=N\NC(=O)COc1ccccc1-c1ccccc1)c1ccccn1 | 6.2% | ? | -2.2 | -4.0 | . | 2.08µM*
CCOC(=O)c1sc(NC(=O)CC(C)c2ccccc2)nc1C (stereo unspecified) | 2.9% | 69.6% | -1.5 | 9.8 | 26.8% | -40.3%
Cc1cc(=O)oc2cc(OCC(=O)NCCCN3CCOCC3)ccc12 | 5.2% | ? | -0.9 | 26.6 | 3.8% | 28.8%
COc1ccc(SCCN2CC[C@@H](C(C)(C)C)CCC2=O)cc1 | -14.4% | ? | . | . | . | 0.0%
CCN(CC)CCCNC(=O)CSc1c2c(nc3cc(Cl)ccc13)CCCC2 | ? | 35.0% | -9.8 | -22.7 | . | ?
O=C(Nc1ccc(S(=O)(=O)N2CCCCC2)cc1)C1CCCN(C(=O)c2ccc(Cl)cc2)C1 (stereo unspecified) | -0.7% | 11.7µM* | -4.4 | 6.6 | ? | ?
COC(=O)c1cc(C)sc1NC(=O)c1ccco1 | -15.5% | 24.5% | -1.5 | -5.0 | -20.3% | 26.8%
Cc1ccc(CNC(=O)c2nccnc2C(=O)O)cc1 | -3.9% | 4.65µM* | 1.3 | -6.1 | 7.2% | 3.2%
CCOC(=O)c1ccccc1NC(=S)N1CCCCC1 | -4.8% | 9.28µM* | 1.5 | 10.7 | -0.5% | 0.0%
Cc1ccc(NC2=CC(=O)C(=O)c3ccccc32)cc1 | -24.6% | 0.828µM* | 43.3* | 114.6* | -18.4% | 0.522µM*
COC(=O)COc1cc(Cl)c(C=O)cc1OC | 8.2% | ? | -3.2 | 3.1 | -2.7% | 0.0%
CC1(C)CC(=O)C(C(c2ccc(F)cc2)C2C(=O)CC(C)(C)CC2=O)C(=O)C1 | 44.7µM* | ? | -2.6 | -4.1 | 12.9% | -2.6%
Cc1ccc(C(=O)CC2(O)C(=O)N(CN3CCOCC3)c3ccccc32)cc1 (stereo unspecified) | -12.3% | 2.9% | 18.1* | 44.4* | 1.9% | ?
COCC(=O)NC1CC(C)(C)Cc2c1cnn2-c1ccc(F)cc1 (stereo unspecified) | -7.8% | ? | 10.0 | 14.3 | 0.3% | ?
COc1ccccc1-c1sc2cc3c(cc2c1C#CCO)OCO3 | -34.0% | ? | . | . | . | ?
CCCc1nnc(SCC(=O)Nc2ccccc2Cl)n1CC1CCCO1 (stereo unspecified) | -6.9% | 3.7% | -4.4 | -4.3 | 1.9% | 1.2%
CN1CCN(C(=S)c2ccc(-c3cc(Cl)ccc3Cl)o2)CC1 | 11.0% | 1.3% | 8.5 | 8.6 | -30.8% | ?
COc1ccc(-c2nc3cccc(C)n3c2NCc2ccco2)cc1OC | -28.1% | 9.6% | 16.1* | -3.9 | -30.4% | 9.7%
O=C(COc1ccccc1Cl)Nc1ccccc1C(=O)Nc1cccc(C(=O)O)c1 | 3.5% | 25.8% | 40.4* | 32.8 | 4.8% | 56.1%
CC(=O)Nc1ccc(C(=O)Nc2nc(-c3cccnc3)cs2)cc1 | 9.0% | 0.0% | 15.4* | 20.7 | . | -3.1%
O=C(NCCc1cn2ccsc2n1)C1CCCCC1 | -1.8% | 32.0% | 6.8 | -4.5 | -19.7% | 30.2%
COc1ccc(/C=N/Nc2ccccn2)cc1OC | 5.1% | -1.7% | 54.3* | 94.2* | 0.0% | 117.5%
Cc1ccc(NC(=O)NCc2cccn2Cc2ccccc2)c(C)c1 | 39.7% | . | . | . | . | .
SMILES | Sm TGR inh | Pf growth 96h | CHX counter | Shiga toxin inh | NS1 function inh | Pf growth 48h
Cc1nc2ccccc2nc1OCc1cccc(Cl)c1 | -1.5% | ? | -3.8 | -3.6 | -3.4% | -8.9%
COc1ccc(Cn2ccc3nc(C)c(C(=O)Nc4ccc(OC)cc4OC)cc3c2=O)cc1 | 12.3% | . | . | . | . | .
O=C(Nc1cccc(C(F)(F)F)c1)c1c(O)c2ccccc2[nH]c1=O | 15.5% | 14.7µM* | -6.4 | 24.8 | 19.5% | 27.9%
CCOC(=O)c1ccc(NC(=O)NCc2ccccc2OC)cc1 | -8.9% | 13.1µM* | 2.7 | 14.6 | -9.4% | ?
O=C(Nc1ccc(O)c2c(=O)cc(-c3ccccc3Cl)oc12)c1cccc(Cl)c1 | -4.4% | ? | 15.5 | 47.7 | 6.7% | -25.4%
Cc1cccc(C(=O)NCC(=O)OCc2cc(=O)n3nc(CC(C)C)sc3n2)c1 | -2.2% | . | . | . | . | .
C/C(=C\C(=O)c1ccc(Br)cc1)NCc1ccc(C)cc1 | 6.9% | 24.9% | 5.8 | -6.4 | -10.2% | .

Compound activity: PubChem, National Center for Advancing Translational Sciences (NCATS)
